Hits are enriched below; roughly 6% of the tested compounds scored in any of these assays.
DRD3 antagonist = D3 dopamine receptor (human) antagonism. max response, negative = inhibition, %. D3R cells, DiscoveRx beta-arrestin luminescence, antagonist mode; hits give low values. AID 652054. hit rate 2.5% among 360,000. P35462; in the data active = max response below about -50%; inconclusive = no clear call, values can overlap the other calls; note: % is set by controls: 0 for no effect and ±100 for the full control effect
Target sequence (P35462 whole entry, looked up): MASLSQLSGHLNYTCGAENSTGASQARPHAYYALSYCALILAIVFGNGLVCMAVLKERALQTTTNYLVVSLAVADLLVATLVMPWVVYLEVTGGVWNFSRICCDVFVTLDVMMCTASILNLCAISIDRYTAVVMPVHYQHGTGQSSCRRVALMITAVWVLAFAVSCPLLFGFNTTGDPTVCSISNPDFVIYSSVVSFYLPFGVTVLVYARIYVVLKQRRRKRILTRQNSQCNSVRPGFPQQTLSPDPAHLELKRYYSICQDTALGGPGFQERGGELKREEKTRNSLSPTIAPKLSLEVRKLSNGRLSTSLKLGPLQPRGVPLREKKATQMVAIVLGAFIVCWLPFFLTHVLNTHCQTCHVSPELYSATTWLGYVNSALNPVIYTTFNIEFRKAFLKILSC
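Cells expressing the human receptor were seeded at 1500 cells/well, incubated overnight at 37 degrees C in 5% CO2, then exposed to library compounds with dopamine controls for 90 minutes at 37 degrees C before luminescent detection.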
D1 ag = activates the human D1 dopamine receptor. P21728. HEK293 T-REx D1 cells, calcium flux, agonist mode. activation, % at 2 µM. hit rate 1% among 360,000. AID 504660; in the data active = activation above about 30%; note: 0% is about no effect
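Tetracycline-induced HEK293 TREx D1 cells, force-coupled to calcium signalling, were dye-loaded with a no-wash calcium kit. Compound was pin-added after a 10 s baseline. Fluorescence was read kinetically at 1 cycle/s for 180 s, with calcium rises flagged as agonism.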
D1 antagonist = antagonists of human D1 dopamine receptor | HEK293 TREx D1 cells, calcium flux, dopamine EC80; hits give low values | P21728 | AID 504652 | activity change, negative = inhibition, % at 10 µM | hit rate 3.2% among 360,000; in the data active = activity change below about -30%; note: % is set by controls: 0 for no effect and ±100 for the full control effect
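Kinetic fluorescence of a calcium dye serves as the read-out. D1-expressing Hek293 Trex cells, induced overnight at 30 C, are exposed to compound for 180 s before an EC80 dopamine addition, then read 180 s further.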
D1 PAM = human D1 dopamine receptor positive modulation; P21728; HEK293 TREx D1 cells, calcium flux, dopamine EC20 potentiation; potentiation, % at 10 µM; hit rate 0.036% among 360,000; in the data active = potentiation above about 30%; note: 0% is about no effect
D3 ag = agonists of human D3 dopamine receptor. P35462. D3R DiscoveRx beta-arrestin cells, luminescence, 90 min. max activation, %. hit rate 0.58% among 410,000; in the data active = max activation above about 30%; note: 0% is about no effect
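Cells at 1500/well, incubated overnight, then treated with pinned compounds (dopamine as control) for 90 min at 37 degrees C. DiscoveRx reagent added for 30 - 60 minutes at room temperature; luminescence read.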
* hit, by the source's call; ? = inconclusive; . = no result given.

SMILES	DRD3 antagonist	D1 ag	D1 antagonist	D1 PAM	D3 ag
Cc1ccc(NC(=O)CCS(=O)(=O)c2ccc(Br)s2)c(Br)c1	.	3	-11	-1	4
CCCC(=O)Nc1cc(-c2nnc3c4ccccc4c(C)nn23)ccc1C	.	-1	1	-2	9
CCOCCCNC(=O)C(NC(=O)C1CCC(C)CC1)C(C)C (configuration not stated)	.	0	6	0	1
CCOC(=O)c1cc2c(=O)n3ccccc3nc2n(CC(C)C)c1=NC(=O)C(C)Oc1ccccc1 (configuration not stated)	.	1	21	0	-6
COCCCN1C(=O)C(CC(=O)NCCCN(C)C)CC(C(=O)N2CCOCC2)=C1C (configuration not stated)	1	.	.	.	95*
CCN(CC)P(=O)(Nc1ccc(C)cc1Br)c1ccc(N(C)C)cc1NC(=O)c1ccco1 (configuration not stated)	-60*	0	9	-2	-17
O=C(Nc1nccs1)c1ccc(CSc2ccccc2)o1	-22	2	-40*	-7	-5
O=C(CC(c1ccccc1)c1ccccc1)Nc1nn[nH]n1	9	4	-31*	-2	8
COCCNC(=O)CS(=O)Cc1nc(-c2ccc(Cl)cc2)oc1C (configuration not stated)	3	0	9	-5	-3
Cc1cc(Cl)ccc1C(=O)C1CCCN(C(=O)c2cscn2)C1 (configuration not stated)	8	0	-2	-1	5
CC(=O)Nc1cccc(NC(=O)Cc2cccs2)c1	-17	1	-6	-3	-2
CCN(Cc1ccccc1)S(=O)(=O)c1cc(C(=O)Nc2cc(Cl)cc(Cl)c2)ccc1F	.	3	2	2	0
CCc1ccc(OC(=O)Nc2ccccc2)cc1	14	2	6	-4	12
CCC[C@@H]1C[C@@H](C(=O)N[C@@H]([C@H]2O[C@H](SC)[C@H](OP(=O)(O)O)[C@@H](O)[C@H]2O)[C@H](C)Cl)N(C)C1	.	.	.	.	-1
COc1cc(CNCCN2CCOCC2)ccc1OCc1ccc(Cl)cc1	26	16	-6	-2	-2
O=c1cc(CSc2nc3ccccc3c(=O)[nH]2)c2ccc(O)cc2o1	12	1	-37*	-7	-11
COc1ccc(OC)c(-c2csc(NC(=O)Cc3ccccc3)n2)c1	4	2	-27	-4	-6
CCc1ccc(Oc2c(C(F)(F)F)oc3c(CN4CCN(C)CC4)c(O)ccc3c2=O)cc1	.	17	-5	-9	-22
COc1cccc(N2CCN(C(=O)CC(NC(=O)c3ccccc3)c3ccccc3)CC2)c1 (configuration not stated)	-54*	0	6	-6	-9
COc1cc(C(=O)NCCCN2CCCC2=O)ccc1OCc1ccc(Cl)cc1Cl	-7	38*	-16	-10	1
COc1ccc(S(=O)(=O)c2c(Nc3ccccc3F)sc(C(=O)c3cccc(OC)c3)c2N)cc1	.	80*	0	-1	-18
COc1cccc(Nc2nc(C#N)nc(NC3CCCC3)n2)c1	.	5	-33*	0	.
O=C(NNC1=C(C(=O)C(F)(F)F)CCC1)c1ccccc1O	?	1	-7	-6	-2
CCOCCn1c(SCc2ccc(C)cc2)nc2c1c(=O)[nH]c(=O)n2C	0	-1	-38*	-10	1
Cc1ccccc1-c1nc2scc(CCNS(=O)(=O)c3ccccc3)n2n1	.	10	-5	-2	-17
SMILES	DRD3 antagonist	D1 ag	D1 antagonist	D1 PAM	D3 ag
C/C(=N\NC(=S)NCCc1ccccc1)c1ccc(O)cc1O	8	20	-39*	.	5
CC1Oc2ccccc2OC1C(=O)Nc1nccs1 (configuration not stated)	10	2	15	-6	13
Cc1cc(C(=O)N2CCCC(Nc3ccccc3)C2)c2ccc(F)cc2n1 (configuration not stated)	9	1	-33*	-23	-1
CC(C)[C@H]1CN=C2N(C[C@H](C)NC(=O)CCC3CCCCC3)[C@H](Cc3ccc(O)cc3)CN21	-94*	2	24	-4	-72
COc1ccc(C(=O)NCCCN=C2NS(=O)(=O)c3ccccc32)cc1	-75*	-2	8	0	-25
CC(NC(=O)/C(C#N)=C/c1ccc(C(=O)O)cc1)c1ccccc1 (configuration not stated)	-14	14	5	-3	-5
CCOc1ccccc1N1CCN(CC(O)COCc2cccs2)CC1 (configuration not stated)	-85*	1	25	-3	-25
O=C(O)c1cc(-c2ccc(/C=N/Nc3ccc([N+](=O)[O-])cn3)o2)ccc1Cl	-75*	12	-8	6	-20
CCOC(=O)C1CCCN(C(=O)CCS(=O)(=O)c2cc3c(cc2Cl)NC(=O)CO3)C1 (configuration not stated)	.	-1	1	-2	-12

Bioassay records: PubChem BioAssay, National Center for Advancing Translational Sciences (NCATS)
